Compound activity (PubChem BioAssay)
SW480 rerep: DNA re-replication induction in SW480 cells | SW480 DNA re-replication, Hoechst DNA content imaging, 48 h | Potency, µM (doses to about 46.1 µM), for inactives: top-dose re-replication activation, hits mostly activators | 1.8% of 340,000 active; note: % of control where 0% means no effect; nearly all actives have a fitted effect of over 55% in size
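Image-based DNA-content assay: after two days of treatment, nuclei were labelled with the DNA dye Hoechst and imaged, and hits were compounds raising the count of nuclei showing high fluorescence intensity.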
MCF10A rerep: induces DNA re-replication in MCF 10a normal breast cells; MCF 10A DNA re-replication, Hoechst nuclear intensity, 48 h; Potency, µM (highest dose often 46.1 µM), inactives show at the highest dose activity, positive = re-replication, usual class: activators; 2.9% of 350,000 active; note: % of control where 0% means no effect; nearly all actives have a fitted effect of over 50% in size
KB-3-1 tox: KB-3-1 parental cell cytotoxicity | 1.4% of 400,000 active | KB-3-1 viability, CellTiter-Glo ATP luminescence, 72 h | Potency, µM (doses to about 46.1 µM), hits mostly cytotoxic; note: % is set by controls: 0 for no effect and ±100 for the full control effect; nearly all actives have a fitted effect of over 60% in size
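Parental KB-3-1 viability, qHTS format: 72 h compound exposure, 37 °C; CellTiter-Glo; media-only wells and DMSO plates as controls; concentration-effect fits on corrected data.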
PINK1 expr mod: modulators of PINK1 expression | 0.2% of 410,000 active | AID 624263 | Potency, µM (series often up to 76.6 µM), for inactives: top-dose activation (PINK1 increase), hits mostly activators | PINK1 immunofluorescence, high-content cytometry, 24 h; active = well fitted activation curve with a large enough effect; inconclusive = small, poorly fitted or top-dose-only effect; cell line not stated here; note: % of control where 0% means no effect; nearly all actives have a fitted effect of over 65% in size
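Stable cell line, 250 cells/well, 12 h attachment; compounds pinned at 5 concentrations, 24 h; CCCP control. Fixed with nuclear dye, primary antibodies 12 h at 10 degrees C, secondary plus cell stain; laser-scanning cytometer read.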
KB-V1 cytotox: kills drug-selected multidrug resistant KB-V1 cells. KB-V1 MDR cells viability, CellTiter-Glo, 72 h. Potency, µM (doses to about 46.1 µM), most hits filed as cytotoxic. 3.4% of 400,000 active. AID 1347076; note: % is set by controls: 0 for no effect and ±100 for the full control effect; nearly all actives have a fitted effect of over 60% in size
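Readout: CellTiter-Glo luminescence, 10 min after addition. Cells: KB-V1 MDR subline, 72 h at 37 degrees C with compound. Analysis: corrected, normalized data fitted to concentration-effect curves.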
Numbers without * were called inactive; [ ] = another dose, or the depositor's remark. Hits are enriched below; roughly 6.7% of the tested compounds scored in any of these assays. Unless noted, calls come from the whole dose curve; as a rule, active = well fitted curve in the direction sought with a large enough effect; inconclusive = small, poorly fitted or top-dose-only effect, or another doubt; inactive = no such curve, though single readings can be large; an effect the other way counts as inactive or inconclusive. Potency is the fitted concentration of half-maximal effect.

CNC[C@@H](CC1CCCCC1)NC[C@H](CC(C)C)NCCc1cccc(C(F)(F)F)c1 was read as SW480 rerep inconclusive, MCF10A rerep 7.31µM*, KB-3-1 tox inconclusive, PINK1 expr mod -1.5% and KB-V1 cytotox inconclusive.
For CC(=O)/C(C#N)=C1\NC(=O)C(Cc2ccc(C)c(Cl)c2)S1 (configuration not stated) the results were SW480 rerep -10.0%, MCF10A rerep inconclusive, KB-3-1 tox 18.4µM*, PINK1 expr mod -0.7% and KB-V1 cytotox 9.2µM*.
`Cc1ccc2c(c1)N(C(=O)CCC(=O)NC1CCCCCC1)CC(C)O2` (configuration not stated) gave SW480 rerep -0.6%, MCF10A rerep 7.6%, KB-3-1 tox inactive, PINK1 expr mod 1.3% and KB-V1 cytotox inactive.
Screening COc1ccc(N2CCN(C(=O)CNC(=O)Cc3ccc(Cl)cc3)CC2)cc1 returned SW480 rerep inconclusive, MCF10A rerep inconclusive, KB-3-1 tox 14.6µM*, PINK1 expr mod inconclusive and KB-V1 cytotox 10.3µM*.
Screening c1ccc2[nH]c(CN3CCN(c4ncnc5c4oc4ccccc45)CC3)nc2c1 returned SW480 rerep -3.4%, MCF10A rerep -3.9%, KB-3-1 tox inactive, PINK1 expr mod -0.5% and KB-V1 cytotox inactive.
CCNc1ncc2nc(CCc3ccccc3)c(=O)n(Cc3ccc(F)cc3)c2n1 was read as PINK1 expr mod 44.7µM*.
For COc1ccc(C2CC=C(C(C)=O)CN2S(=O)(=O)c2ccc(C)cc2)cc1 (configuration not stated) the results were KB-3-1 tox inactive, PINK1 expr mod -0.9% and KB-V1 cytotox inactive.
For CN=C1NC(C)(C)C2CCC(C)(CC2)S1 the results were SW480 rerep 2.2%, MCF10A rerep 11.6µM*, KB-3-1 tox inactive, PINK1 expr mod -1.5% and KB-V1 cytotox inactive.
For CC1=C(C(=O)N(C)C)CC(CC(=O)NCCCN(C)C)C(=O)N1CCC1=CCCCC1 (configuration not stated) the results were KB-3-1 tox inactive, PINK1 expr mod 1.1% and KB-V1 cytotox inconclusive.
`CCc1c(N)nc(N)nc1Nc1ccccc1Cl` gave SW480 rerep 24.0%, MCF10A rerep 4.9%, KB-3-1 tox inactive, PINK1 expr mod -0.2% and KB-V1 cytotox inconclusive.
CCOC(=O)c1[nH]c2c(c1C)C(=O)CC(c1ccc(F)cc1)C2 (configuration not stated) was read as SW480 rerep inconclusive, MCF10A rerep inconclusive, KB-3-1 tox inconclusive, PINK1 expr mod 11.9% and KB-V1 cytotox inconclusive.
O=C(NCc1ccccc1)c1c(Cl)nc(Cl)c(Cl)c1Cl was read as SW480 rerep 6.51µM*, MCF10A rerep 18.4µM*, KB-3-1 tox 16.4µM*, PINK1 expr mod -2.2% and KB-V1 cytotox inactive.
Cc1cc(=O)n2[nH]c(SCc3c(F)cccc3Cl)nc2n1 was read as SW480 rerep -8.0%, MCF10A rerep -0.9%, KB-3-1 tox inactive, PINK1 expr mod 4.0% and KB-V1 cytotox inactive.
Screening COc1cc(C(=O)N2CCN(S(=O)(=O)c3ccc(F)cc3)CC2)cc(OC)c1OC returned SW480 rerep 2.6%, MCF10A rerep 8.7%, KB-3-1 tox inactive, PINK1 expr mod -13.6%[38.3 µM] and KB-V1 cytotox 20.6µM*.
`O=C(Nc1cccc2cccnc12)c1ccc(Cl)cc1Cl` gave SW480 rerep 3.4%, MCF10A rerep -1.0%, KB-3-1 tox inactive, PINK1 expr mod 4.3% and KB-V1 cytotox inactive.
`COc1ccc(/C(N)=N/OC(=O)Cc2ccc(C)cc2)cc1OC` gave SW480 rerep 2.91µM*, MCF10A rerep inconclusive, KB-3-1 tox inactive, PINK1 expr mod 1.5% and KB-V1 cytotox inactive.
`CCOc1cc(-c2cc(-c3ccc(C)o3)nc(N)c2C#N)ccc1O` gave SW480 rerep inconclusive, MCF10A rerep inconclusive, KB-3-1 tox inconclusive, PINK1 expr mod 6.2% and KB-V1 cytotox 23.1µM*.
COc1ccc(NC(=O)CCN2CCN(S(=O)(=O)c3ccc(F)cc3)CC2)cc1 was read as SW480 rerep -9.6%, MCF10A rerep 2.1%, KB-3-1 tox inactive, PINK1 expr mod -0.5% and KB-V1 cytotox inactive.
For CCc1ccc2occ(CC(=O)Nc3sc4c(c3C(=O)OC)CCC4)c2c1 the results were KB-3-1 tox inconclusive, PINK1 expr mod -0.7% and KB-V1 cytotox inactive.
`O=C(Cc1cccs1)NC1C(=O)N2C(C(=O)[O-])=C(C[n+]3ccccc3)CSC12` (configuration not stated) gave SW480 rerep -1.5% and MCF10A rerep -2.3%.
For Cc1c(Cl)cccc1-c1ccc(/C=N/n2cnnc2)o1 the results were SW480 rerep inconclusive, MCF10A rerep 5.7%, KB-3-1 tox inconclusive, PINK1 expr mod 3.1% and KB-V1 cytotox 2.91µM*.
Clc1ccccc1-c1ccc(/C=N/n2cnnc2)o1 was read as SW480 rerep 2.4%, MCF10A rerep -3.0%, KB-3-1 tox 5.8µM*, PINK1 expr mod -2.4% and KB-V1 cytotox 3.26µM*.
For CC(NC(=O)C1(S(=O)(=O)c2ccc(Cl)cc2)CC1)c1ccccc1 (configuration not stated) the results were SW480 rerep 145.8%, MCF10A rerep 19.9%, KB-3-1 tox inactive, PINK1 expr mod -2.1% and KB-V1 cytotox 20.6µM*.
For COc1ccc(C(=O)N2CCC3(CC2)CN(c2ccc(-c4ccccc4)cc2)C3)cc1 the results were PINK1 expr mod 1.6%.
Screening C/C=C(\C)C(=O)N1CCC(C(=O)c2ccccc2)CC1 returned SW480 rerep -6.1%, MCF10A rerep 1.5%, KB-3-1 tox inactive, PINK1 expr mod 0.3% and KB-V1 cytotox inactive.
Screening CC(C)Oc1ccc(S(=O)(=O)N2CCOCC2)cc1NC(=O)CSc1nnc(C2CC2)n1C returned KB-3-1 tox inactive, PINK1 expr mod 1.5% and KB-V1 cytotox inactive.
Screening CC(C)N1CCc2c(sc(NC(=O)c3ccc(S(=O)(=O)N(C)C4CCCCC4)cc3)c2C(N)=O)C1 returned PINK1 expr mod 1.7%.
COc1ccccc1NC(=O)C1=C(C)NC(SCC(=O)c2ccccc2)=C(C#N)C1c1ccco1 (configuration not stated) was read as SW480 rerep inconclusive, MCF10A rerep inconclusive, KB-3-1 tox inactive, PINK1 expr mod 0.9% and KB-V1 cytotox inactive.
`Cc1c(Cl)cccc1NC(=O)CSc1nc(=O)n(CCN2CCOCC2)c2c1CCC2` gave PINK1 expr mod 1.6%.
For Cc1nn(Cc2ccccc2Cl)c(C)c1C(=O)NCCN1C(=O)S/C(=C\c2ccccc2)C1=O the results were SW480 rerep -6.8%, MCF10A rerep 16.4µM*, KB-3-1 tox inactive, PINK1 expr mod 2.0% and KB-V1 cytotox inconclusive.
